Screens (PubChem)
In the library only some 1.2% were active in any assay of this set; here they are far more common.
JMJD2C inh – inhibitors of GASC-1 histone demethylase, primary screen, biochemical, fluorescence, DELFIA europium; Lysine-specific demethylase 4C (Homo sapiens), Q9H3R0; GST-JMJD2C(1-420) H3K9me3 demethylation; inhibition, % at 2.35 µM; hit rate 0.069% among 330,000; AID 2099, 2009;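 active = more than half of a compound's replicate wells show inhibition beyond 50%, single wells judged on their own value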;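 also: signal counts dimethyl H3K9 product captured on neutravidin plate; 0% = median of DMSO wells and 100% = 0.3 times that DMSO median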
GPR7 antag – GPR7 receptor antagonists, primary screen, cell-based, fluorescence, single concentration; GPR7-expressing cells, fluorescence antagonist assay; hit rate 1.1% among 290,000; inhibition, % at 4.4 µM; in the data active = inhibition above about 16%, passing the limit was not always enough;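 also: cells stimulated with the agonist NPW; 0% = agonist with vehicle and 100% = vehicle without agonist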
Target sequence (P48145 whole entry, looked up): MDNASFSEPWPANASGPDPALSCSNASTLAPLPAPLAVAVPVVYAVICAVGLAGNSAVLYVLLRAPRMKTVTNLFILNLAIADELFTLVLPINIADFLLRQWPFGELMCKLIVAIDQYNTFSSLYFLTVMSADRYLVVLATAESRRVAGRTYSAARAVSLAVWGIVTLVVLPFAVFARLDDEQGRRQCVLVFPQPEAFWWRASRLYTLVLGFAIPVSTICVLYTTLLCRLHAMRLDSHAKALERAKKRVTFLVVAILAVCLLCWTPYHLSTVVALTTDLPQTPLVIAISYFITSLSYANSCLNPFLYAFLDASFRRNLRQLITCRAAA
pCIP destab – p/CIP-EGFP fusion destabilizers, primary screen, fluorescence, F442A cells; Q05BA5; 16 h; decrease of EGFP signal, % at 10 µM; hit rate 0.01% among 290,000;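 active = EGFP signal decrease of at least 30% at 10 µM or well 3 SD below plate mean, unless failing retest; inactive = the rest, including hits failing retest or dose response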
VLA-4 inh – inhibition in human VLA-4 binding assay, primary screen, VLA-4 allosteric modulator project, MLPCN library, flow cytometry, VLA-4 expressing cells. ligand binding flow cytometry. hit rate 0.2% among 330,000. AID 2557, 2010. inhibition, % (about 7 µM as worked out from the volumes in the protocol). Integrin alpha-4 (Homo sapiens), P13612; in the data active = inhibition above about 50%
GPR7 antag cf – GPR7 receptor antagonists, confirmation, cell-based, fluorescence, single concentration; shares compounds with GPR7 antag; GPR7-expressing cells, calcium fluorescence antagonist mode; inhibition, % at 4.4 µM; hit rate 52% among 2,400; AID 1952, 2009; in the data active = inhibition above about 24%;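 also: stimulated with the GPR7 agonist NPW; 0% = agonist plus vehicle and 100% = vehicle alone without agonist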
MCHR1 antag – MCHR1 antagonists in cells, counter-screen for GPR7 antagonist project, cell-based, fluorescence, human; MCHR1-expressing cells, fluorescence antagonist assay; AID 2148, 2009; hit rate 62% among 2,400; inhibition, % at 4.4 µM; shares compounds with GPR7 antag; in the data active = inhibition above about 22%;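 also: 0% = vehicle with agonist and 100% = vehicle without agonist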
The depositor's hits bear a star; · = not tested or not shown.

SMILES | JMJD2C inh | GPR7 antag | pCIP destab | VLA-4 inh | GPR7 antag cf | MCHR1 antag
Cc1nc(C)c(C(=O)N2CCCC(C(=O)c3cc(F)ccc3F)C2)s1 (stereo not drawn) | -3 | 7 | -2 | -4 | · | ·
COc1cc(CNC2CCCCCCC2)cc(Cl)c1OC | 6 | 18 | -10 | 19 | · | ·
O=C(CN(C(=O)c1csnn1)c1cccc(F)c1)NC1CCCC1 | -3 | 28* | -4 | -17 | 4 | 1
CCOc1ccccc1NC(=O)Cn1cnc2c(nnn2-c2cccc(OC)c2)c1=O | 2 | 0 | -4 | -4 | · | ·
O=C(c1cnccn1)N(Cc1ccco1)C1(C(=O)NC2CCCCC2)CCCCC1 | 12 | 31* | -7 | 9 | 22 | 15
CC(C)[C@H](NC(N)=O)C(=O)Nc1ccc(F)c(Cl)c1 | -5 | 22* | 6 | 2 | 3 | 14
O=C(Nc1ccccc1N1CCN(C(=O)c2ccccc2)CC1)c1ccc([N+](=O)[O-])o1 | -1 | 37* | -16 | · | 33* | 35*
Cc1c(C(=O)N2CCN(Cc3ccc4c(c3)OCO4)CC2)sc2ncnc(N3CCN(c4ccccc4F)CC3)c12 | 3 | 75* | 4 | -6 | 55* | 82*
O=[N+]([O-])c1nn(-c2ccc3c(c2)OCCO3)n(O)c1=Nc1ccc(Cl)cc1 | 2 | 28* | -8 | 11 | 34* | 21
CCOC(=O)C1(CCCc2ccccc2)CCN(C(=O)C(C)n2cncn2)CC1 (stereo not drawn) | 4 | -18 | -2 | 9 | · | ·
CCC1(C)CC2(CCCN(CCC(O)(c3ccccc3)c3ccccc3)C2)CCO1 (stereo not drawn) | -4 | 26* | -12 | 2 | 16 | 16
CCOC(=O)C1CCCN(C(=O)c2cnn3c(C(F)(F)F)cc(-c4ccccc4)nc23)C1 (stereo not drawn) | 11 | 25* | 3 | -19 | 14 | 10
Cc1c(NC(=O)c2cccs2)cccc1-c1nc2ccccc2s1 | 8 | 33* | -9 | 13 | 45* | 64*
CCOC(=O)C(NCCc1ccccc1F)(NC(C)=O)C(F)(F)F (stereo not drawn) | 3 | -12 | 0 | 8 | · | ·
O=S(=O)(Nc1nccs1)c1ccc(NCc2cc(Br)cc(Br)c2O)cc1 | 2 | -11 | -3 | 3 | · | ·
Fc1ccc(C2CCCCN2Cc2nc(CC3CC3)no2)cc1 (stereo not drawn) | -12 | -6 | 2 | -1 | · | ·
C=CCN(CC(O)c1cccc([N+](=O)[O-])c1)C(C)CCc1ccccc1 (stereo not drawn) | -1 | 3 | -11 | 1 | · | ·
COc1ccccc1N=Nc1nc(-c2ccccc2)c(-c2ccccc2)[nH]1 | 3 | 0 | -2 | -59 | · | ·
Cc1ccc(NC(=O)Cn2c(=O)oc3ccccc32)cc1 | -11 | 3 | 3 | 8 | · | ·
Cc1ccc(NC2SC(=O)N(Cc3cccc(C(=O)O)c3)C2=O)cc1 (stereo not drawn) | -2 | 29* | 2 | 2 | 4 | -4
CCN(Cc1ccc(OC)c(F)c1)C(C)C(=O)Nc1ccc(S(=O)(=O)N2CCCC2)cc1 (stereo not drawn) | 8 | · | · | 9 | · | ·
CCCCC(=O)N/N=C(/C)C1=C(C)C(C)(C)OC1=O | -4 | -12 | -12 | 11 | · | ·
COc1ccc(Nc2ccc(OC)cc2)cc1 | -1 | -1 | 6 | 2 | · | ·
Cc1ccc(C2c3c(-c4ccccc4O)n[nH]c3C(=O)N2Cc2ccncc2)cc1 (stereo not drawn) | 107 | 20* | -12 | 4 | · | ·
COc1ccc(C2Nc3ccccc3C(=O)N2Cc2ccco2)cc1COc1ccc(F)cc1 (stereo not drawn) | 1 | 27* | 0 | -3 | 29* | 25*
CC1Sc2ccc(S(=O)(=O)N3CCN(c4ccccc4)CC3)cc2NC1=O (stereo not drawn) | 3 | 39* | -15 | 12 | 18 | 26*
CC(NCCCOc1cccc2ccccc12)c1ccccc1 (stereo not drawn) | 0 | 25* | -2 | 15 | 57* | 50*
Cc1ccc(-n2c(SCC(=O)N3CC(=O)Nc4ccccc43)nc3ccccc3c2=O)cc1 | -8 | 27* | -10 | 11 | 6 | -10
N#Cc1c(-c2ccccc2)nc(SCC(=O)Nc2ccc(OC(F)(F)Cl)cc2)[nH]c1=O | 4 | 3 | -9 | 35 | · | ·
CCOC(=O)c1ccc(NC(=O)CN2CCN(C(=O)C3CCCO3)CC2)cc1 (stereo not drawn) | 4 | -15 | -1 | -7 | · | ·
